# A selection: hits, their analogues and other compounds. The true share with any hit is near 8.1%.
# Sfp PPTase inh – inhibitors of Bacillus subtilis Sfp phosphopantetheinyl transferase | Q9F4F7 | Biochemical Sfp PPTase activity, qHTS | Potency, µM, for inactives: largest response in the series, negative = inhibition, actives largely listed as inhibitors | hit rate 3.5% among 310,000 | AID 1490;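 note: the enzyme is Sfp with the accession as filed and its product quenches rhodamine fluorescence; 0% = enzyme reaction without inhibitor and -100% = no enzyme wells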
#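 Sfp 15 nM + cpd, 15 min RT; start w/ rhodamine-CoA 5 uM, BHQ-2-YbbR 12.5 uM (final); 50 mM Hepes pH 7.6, 10 mM MgCl2, 0.01% NP-40, 0.01% BSA; read 525/598 nm at 0 and 30 min.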
# ClpP mod – qHTS Assay for Activators of ClpP | ATP-dependent Clp protease proteolytic subunit (Bacillus subtilis (strain 168)), P80244 | purified B. subtilis ClpP, FRET peptide cleavage, 20 min | Potency, µM (titrated, usually from 57.5 µM), inactives show at the highest dose activity change, negative = active | hit rate 1.9% among 340,000 | AID 651965, 2013; active = well fitted falling curve with a large enough effect; inconclusive = small, poorly fitted or top-dose-only effect; inactive = no such curve, though single readings can be large or run the other way; note: the source files actives as falling curves though it sought activators and does not explain the sign; nearly all actives have a fitted effect of over 65% in size
#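 ClpP 10 microg/mL final, pH 8 Tris/KCl buffer with BSA, glycerol, Tween-20; compound pinned in; FRET-FV substrate; RT 20 min; Ex320/Em430; ΔFRET vs ADEP 5.8 microM, DMSO, no enzyme.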
# Epigenetic reg – regulators of epigenetic silencing causing reporter derepression in mouse cells | AID 1865 | hit rate 0.2% among 280,000 | Potency, µM (titrated, usually from 53.9 µM), without a hit: top-dose GFP activation, actives largely listed as activators | murine LDR cells, GFP reporter derepression, 30 h; note: % of control where 0% means no effect; nearly all actives have a fitted effect of over 60% in size
#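 Murine LDR cells bearing a silenced CMV-driven GFP reporter were exposed to compound for 30 h at 37 C. After PBS washes, GFP-positive cells (20-120 um objects) counted by laser-scanning microplate cytometry.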
# VP16 counter – inhibits Gal4-VP16 luciferase reporter, ROR gamma counter-screen. Drosophila S2 Gal4-VP16 UAS-luciferase, luminescence, 20 h. Potency, µM (doses to about 53.6 µM), for the others: at the top dose activity, negative = inhibition, hits mostly inhibitors. hit rate 3.5% among 310,000. AID 2546;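 note: Gal4-VP16 expression switched on by copper sulfate through the metallothionein promoter; % is set by controls: 0 for no effect and ±100 for the full control effect; nearly all actives have a fitted effect of over 50% in size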
# RORg inh – blocks mouse ROR gamma transcriptional activity; P51450; Drosophila S2 Gal4-RORgamma UAS-luciferase reporter, 20 h; Potency, µM (titrated, usually from 53.6 µM), without a hit: at the highest dose activity change, negative = inhibition, hits mostly inhibitors; hit rate 5.4% among 310,000; AID 2551; note: % is set by controls: 0 for no effect and ±100 for the full control effect; nearly all actives have a fitted effect of over 60% in size
#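 Compounds are pin-transferred onto Drosophila Schneider cells expressing a copper-inducible Gal4–ROR gamma transactivation domain fusion. After 1 hr, copper sulfate is added to 700 uM final; luciferase is read 20 hr later.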
# PINK1 expr mod – PINK1 expression modulation; PINK1 immunofluorescence, high-content cytometry, 24 h; Potency, µM (top dose mostly 76.6 µM), for the others: at the top dose activation (PINK1 increase), usual class: activators; hit rate 0.2% among 410,000; AID 624263; active = well fitted activation curve with a large enough effect; inconclusive = small, poorly fitted or top-dose-only effect; cell line not stated here; note: % of control where 0% means no effect; nearly all actives have a fitted effect of over 65% in size
#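 PINK1 protein level read as immunofluorescence by microplate cytometer in a fixed, stained stable cell line after 24 h exposure to five compound concentrations, with CCCP as control.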
# * = called active by the depositor; ? = inconclusive; . = no result shown; [ ] = remark or other dose. Unless noted, calls come from the whole dose curve; as a rule, active = well fitted curve in the direction sought with a large enough effect; inconclusive = small, poorly fitted or top-dose-only effect, or another doubt; inactive = no such curve, though single readings can be large; an effect the other way counts as inactive or inconclusive. Potency is the fitted concentration of half-maximal effect.
SMILES,Sfp PPTase inh,ClpP mod,Epigenetic reg,VP16 counter,RORg inh,PINK1 expr mod
Cc1ccc(C(=O)NC(=S)Nc2ccc(Oc3ccc(Cl)cc3)cc2)cc1,11%,1%,-1%,?,0.89µM*,1%
CCCOC(=O)c1c(NC(=O)C2c3ccccc3Oc3ccccc32)sc2c1CCCC2,.,13µM*,0%,.,.,0%
N#Cc1c(N)n(CCCN2CCOCC2)c2nc3ccccc3nc12,7%,4.5µM*,0%,-11%,-13%,1%
COc1ccc(/C=C2\C(=O)ON=C2c2ccccc2)cc1OC,22µM*,0%,.,11µM*,13µM*,-1%
Cc1ccsc1C1Cc2c(C(=O)NCc3cccnc3)c(=O)cc(C)n2-c2ccccc2S1 (stereo not drawn),.,.,.,.,.,-1%
O=C(NNC(=O)c1ccccn1)c1cccc([N+](=O)[O-])c1,7%,.,-1%,?,10µM*,3%
Cc1nn(Cc2ccccc2Cl)c(C)c1C(=O)NC1=NCCS1,19%,-1%,2%,-1%,10µM*,0%
O=C(Nc1ncccc1O)c1cccc(S(=O)(=O)N2CCCc3ccccc32)c1,.,-2%,.,.,.,1%
CCOC(=O)c1ccc(NC(=O)c2ccc3c(c2)CCN3S(=O)(=O)c2ccc(Cl)cc2)cc1,.,-7%,14%,.,.,0%
CCN(CC)c1ccc(NC(=O)CN2C(=O)c3cccnc3Oc3ccccc32)c(C)c1,.,-9%,-1%,.,.,0%
CCOc1ccc(CCNC(=O)COC(=O)/C=C/c2ccc(C)o2)cc1OCC,56µM*,-3%,.,4%,11%,0%
Cc1ccc(NC2=C/C(=N\S(=O)(=O)c3cccs3)c3ccccc3C2=O)c(C)c1,-7%,-1%,-1%,?,?,-3%
O=C(NC12CC3CC(CC(C3)C1)C2)c1cnccn1,-7%,2%,-1%,-8%,-1%,-4%
O=C(c1ccc(Br)cc1)C(CN1CCOCC1)c1ccccc1 (stereo not drawn),-21%,-2%,.,20µM*,16µM*,-4%
Cc1ccc(CN2CCOc3ccc(C(C)(O)COc4ccccc4)cc3C2)o1 (stereo not drawn),.,.,.,.,.,0%
CCCOc1ccc(C(=O)Nc2ccc3oc(-c4ccc5ccccc5c4)nc3c2)cc1,.,-23%,-2%,.,.,6%
O=C(NC(=S)NCc1cccnc1)c1ccccc1,12%,-1%,5%,9%,-33%,-2%
CC(C)CCNC(=O)C1CCC(Cn2c(=O)c3sccc3n(CC(=O)NC(C)C)c2=O)CC1 (stereo not drawn),.,3%,1%,.,.,1%
COc1ccc2[nH]c3c(c(=O)c2c1)CCCC3,.,5%,.,.,.,1%
CCOC(=O)c1cc(S(=O)(=O)Nc2ccc(OC)c(Cl)c2)[nH]n1,.,0%,0%,.,.,1%
Cc1nc(N2CCN(S(=O)(=O)c3ccccc3)CC2)c2cc(-c3ccccc3)sc2n1,18%,28µM*,11%,13%,13%,2%
CCCCC(=O)Nc1ccccc1C(=O)OCc1cc(=O)n2nc(C3CCCCC3)sc2n1,.,-22%,-2%,.,.,-1%
CC1(C)CCCN(C(=O)c2coc(=O)c(Br)c2)C1,-4%,25µM*,?,-3%,6%,0%
CC(=O)Nc1nnc(-c2c(-c3ccccc3Cl)noc2C)o1,10%,.,-1%,18µM*,5µM*,0%
S=C(NCCc1ccccn1)NC1CCCCC1,21%,-3%,0%,-90%,13µM*,-1%
SMILES,Sfp PPTase inh,ClpP mod,Epigenetic reg,VP16 counter,RORg inh,PINK1 expr mod
O=C1OC(c2ccccc2)=NC12CC2c1ccc(Cl)cc1 (stereo not drawn),?,-3%,2%,5µM*,10µM*,2%
C/C(CCC(=O)OC[C@@H]1O[C@H](C#Cc2ccccc2)C=C[C@@H]1Oc1ccc(C)cc1)=N/O[C@@H](C)c1cn([C@H](CO)Cc2ccccc2)nn1,13%,.,1%[10.1 µM],-3%[10 µM],-5%[10 µM],.
COc1cc(NC(=S)NCCCO)c(OC)cc1Cl,?,0%,3%,14%,-35%,0%
Cc1ccccc1OCC(=O)Nc1cc(S(=O)(=O)N2CCOCC2)ccc1N1CCCC1,.,-2%,.,.,.,3%
O=S(=O)(Nc1nc2ccccc2nc1Cl)c1ccc(Br)cc1,71µM*,-16%,-1%,-12%,-7%,8%
CCOc1ccc(NC(=O)Cn2cc(S(=O)(=O)NC)c(S(=O)(=O)NC)c2)cc1,.,-2%,1%,.,.,1%
C/C(=N\O)c1ccc2c3c([nH]c2c1)CCCC3,-9%,16µM*,0%,-17%,43%,2%
COc1ccc(-c2noc(-c3ccc(NCc4ccc(C)cc4)c([N+](=O)[O-])c3)n2)cc1OC,.,2%,3%,.,.,6%
Cc1nn(Cc2ccccc2Cl)c(C)c1NC(=O)c1ccn(C)n1,-5%,-4%,8%,-2%,35%,5%
Cc1ccc(-c2ccnc(=S)[nH]2)cc1,0%,-2%,-1%,3.5µM*,2.8µM*,-6%[38.3 µM]
CCn1nc(NC(=O)c2ccccn2)c2cc3cc(C)ccc3nc21,-21%,-26%,0%,7.1µM*,5µM*,4%
CC(=O)c1cc(NC(=O)c2ccc(C)cc2)c(=O)oc1C,?,.,-2%,?,?,0%
O=C(Nc1ccc(Cl)cc1)[C@@H]1[C@@H]2C(=O)N(c3cccc(F)c3)C(=O)[C@@H]2[C@H]2C=CC=NN21,-3%,-3%,-1%,15%,-8%,0%
Cc1csc2nc(CSc3nc4ccccc4o3)cn12,56µM*,2%,?,0%,-2%,1%
CCOC(=O)/C(=N\Nc1ncnc2ccccc12)c1ccc(OC)cc1,-19%,.,.,14µM*,7.1µM*,2%
Cc1ccc(O)c(NC(=O)c2ccc(Br)c(S(=O)(=O)N3CCCCC3)c2)c1,.,-2%,-3%,.,.,40µM*
O=C(N/N=C/c1ccc2ncccc2c1)c1cc(-c2cccs2)nc2ccccc12,?,3%,11%,-1%,11%,5%
CCCS(=O)(=O)c1c(S(=O)(=O)CCC)c2c(N)cccn2c1C(=O)c1ccc(F)cc1,22µM*,0%,0%,14%,9%,-3%
CCOc1cc(NC(=S)NCC(C)C)c(OCC)cc1NC(=O)c1cccs1,18%,0%,1%,8.9µM*,4µM*,8%
COc1cc(/C=C2\C(=O)ON=C2c2ccccc2)cc(OC)c1OC,50µM*,-1%,15%,1%,-3%,3%
CC(C)Nc1nc(-c2ccccn2)nc(-c2ccccc2)c1C#N,14%,.,-3%,?,2.5µM*,6%
O=C(CCCCn1c(=O)c2ccccc2n(Cc2ccccc2Cl)c1=O)NCCc1ccccc1,.,-4%,1%,.,.,0%
O=C(NCc1ccco1)c1cc(-c2cccs2)nc2ccccc12,-18%,25µM*,0%,-4%,35%,0%
O=C1NC(=Nc2ccc(O)cc2)S/C1=C/c1ccco1,-1%,.,3%,11%,-1%,-1%

# High-throughput results: PubChem, National Center for Advancing Translational Sciences (NCATS)
